The results in this text go back to PubChem BioAssay (NCATS).

Molecules are shown by their SMILES. Records with an inconclusive call do not appear. A call without a number means that no potency is given here. Calls of active or inactive are those of the source. Calls come from the whole dose curve; as a rule, active = well fitted inhibition curve with a large enough effect; inconclusive = small, poorly fitted or top-dose-only effect; inactive = flat fitted curve, though single readings scatter.
Potency is the fitted concentration of half-maximal effect.

The first experiment deals with CP329. Nature of the experiment: qHTS profiling for inhibitors of Plasmodium falciparum proliferation (AID 504749). Note: nearly all actives have a fitted effect of over 60% in size. To be noted: P. falciparum in erythrocytes, SYBR Green DNA, 72 h; series mostly up to 28.7 µM. In outline:
(§1)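 Infected RBCs, 0.3% parasitemia/2.5% Hct final; cpd 72 h, 37 C, 5% CO2; lysis buffer with saponin/triton/SYBR Green I, o/n RT dark; FI 485/535; norm. to artemisinin (0.29 uM) and DMSO.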
As for `C#C[C@]1(O)CC[C@H]2[C@@H]3CCc4cc(OC)ccc4[C@H]3CC[C@@]21C`, the Potency result was “inactive”.

Regarding `CCCCNC(=O)NS(=O)(=O)c1ccc(N)cc1`, the Potency entry was “inactive”.

With `Nc1ccc(C(=O)NCC(=O)O)cc1`, the Potency entry is “inactive”.

Consider `OC1C(O)C(O)C(O)C(O)C1O` (stereo not given), for which the Potency result was “inactive”.

For `O=S(=O)(O)c1ccc(O)cc1`, the Potency result was “inactive”.

On to `COc1cc(C(=O)NCc2ccc(OCCN(C)C)cc2)cc(OC)c1OC`, for which the Potency entry is “inactive”.

On to `COc1cc(C)nc(-n2nc(C)cc2OC)n1`, for which the Potency entry was “inactive”.

As to `CC(=O)Oc1ccc(C)cc1`, the Potency entry was “inactive”.

Consider `CC(=O)NC(=O)c1ccccc1O`, for which the Potency entry is “inactive”.

Take `FC(F)(F)C(F)(F)C(F)(F)C(F)(F)C(F)(F)C(F)(F)C(F)(F)C(F)(F)Br`: the Potency entry was “inactive”.

With `c1ccc(-c2nc[nH]c2-c2ccccc2)cc1`, the Potency entry is “inactive”.

With `CCNC(=O)NCc1cccc(Cl)c1`, the Potency entry is “inactive”.

On to `O=C(O)Cc1csc(-c2ccc(Cl)cc2)n1`, for which the Potency result is “inactive”.

For `Nc1nc(-c2ccccc2)c(Br)c(=O)[nH]1`, the Potency result was “inactive”.

Take `O=c1[nH]c(=O)n([C@H]2C[C@H](O)[C@@H](CO)O2)cc1F`: the Potency result is “inactive”.

As for `CC(=O)Nc1ncc([N+](=O)[O-])s1`, the Potency result was “inactive”.

As for `Cc1cccc(C)c1NC(=O)CN1CCCCCC1`, the Potency entry was “inactive”.

Regarding `CC[C@H](c1ccc(O)cc1)[C@@H](CC)c1ccc(O)cc1`, the Potency entry was “inactive”.

As for `Cc1c(-c2ccccc2)oc2c(C(=O)OCCN3CCCCC3)cccc2c1=O`, the Potency result is “inactive”.

With `CCCCCCCCCCCCCCCCO`, the Potency entry was “inactive”.

Turning to `Oc1ccccc1C=NCc1ccccc1`, the Potency result was “inactive”.

On to `CCN(CC)CCNC(=O)COc1ccc(OC)cc1`, for which the Potency entry is “inactive”.

Regarding `COc1cc(N)c(Cl)cc1C(=O)NC1CCN(Cc2ccccc2)CC1`, the Potency entry was “inactive”.

For `Cc1cc(NS(=O)(=O)c2ccc(N)cc2)nc(C)n1`, the Potency entry is “inactive”.

Consider `CC(=O)OC[C@H]1O[C@@H](n2ncc(=O)[nH]c2=O)[C@H](OC(C)=O)[C@@H]1OC(C)=O`, for which the Potency result was “inactive”.

In the case of `CCOc1ccccc1OCCN[C@H](C)Cc1ccc(OC)c(S(N)(=O)=O)c1`, the Potency result is “inactive”.

For `O=C(NCCc1c[nH]c2ccccc12)c1cccnc1`, the Potency entry was “inactive”.

`Cc1ccccc1OCC(O)CO` (stereo not given): the Potency result is “inactive”.

In the case of `Cc1cc(C)cc(OCC2CNC(=O)O2)c1` (stereo not given), the Potency result was “inactive”.

With `CCOc1cc(OCC)c(C(=O)CCC(=O)O)cc1OCC`, the Potency result was “inactive”.

In the case of `N#CCC(=O)NN`, the Potency entry was “inactive”.

For the compound `O=C(O)C(Cc1cc(I)c(O)c(I)c1)c1ccccc1` (stereo not given), the Potency entry was “inactive”.

Consider `CCCCCCCC/C=C\CCCCCCCCN`, for which the Potency entry is “inactive”.

For the compound `CC1=C(C(=O)O)N2C(=O)[C@@H](NC(=O)[C@H](N)c3ccccc3)[C@H]2SC1`, the Potency result was “inactive”.

Consider `CCN(CC)CCNc1ccc(CO)c2sc3ccccc3c(=O)c12`, for which the Potency was 4.78 µM (active).

Take `Cl/C(=C\n1cncn1)c1ccc(Cl)cc1Cl`: the Potency entry is “inactive”.

On to `CCCCCCCCCCCCCCCC(=O)O`, for which the Potency result was “inactive”.

For `CC(C)CCCC(C)N` (stereo not given), the Potency entry is “inactive”.

As for `CCOC(=O)c1ccc(N)cc1`, the Potency entry was “inactive”.

For the compound `Cc1c[nH]c2ccccc12`, the Potency result is “inactive”.

Another experiment concerns CP335. The experiment is described as above. The following applies: P. falciparum in erythrocytes, SYBR Green DNA, 72 h; series mostly up to 28.7 µM. In outline: as §1
As for `C#C[C@]1(O)CC[C@H]2[C@@H]3CCc4cc(OC)ccc4[C@H]3CC[C@@]21C`, the Potency result was “inactive”.

Turning to `CCCCNC(=O)NS(=O)(=O)c1ccc(N)cc1`, the Potency result is “inactive”.

Take `Nc1ccc(C(=O)NCC(=O)O)cc1`: the Potency entry was “inactive”.

With `OC1C(O)C(O)C(O)C(O)C1O` (stereo not given), the Potency entry was “inactive”.

Consider `O=S(=O)(O)c1ccc(O)cc1`, for which the Potency result is “inactive”.

In the case of `COc1cc(C(=O)NCc2ccc(OCCN(C)C)cc2)cc(OC)c1OC`, the Potency entry was “inactive”.

On to `COc1cc(C)nc(-n2nc(C)cc2OC)n1`, for which the Potency entry was “inactive”.

Regarding `CC(=O)Oc1ccc(C)cc1`, the Potency entry was “inactive”.

Turning to `CC(=O)NC(=O)c1ccccc1O`, the Potency entry was “inactive”.

Regarding `FC(F)(F)C(F)(F)C(F)(F)C(F)(F)C(F)(F)C(F)(F)C(F)(F)C(F)(F)Br`, the Potency entry is “inactive”.

`c1ccc(-c2nc[nH]c2-c2ccccc2)cc1`: the Potency result was “inactive”.

For the compound `CCNC(=O)NCc1cccc(Cl)c1`, the Potency entry was “inactive”.

In the case of `O=C(O)Cc1csc(-c2ccc(Cl)cc2)n1`, the Potency entry is “inactive”.

Take `Nc1nc(-c2ccccc2)c(Br)c(=O)[nH]1`: the Potency result is “inactive”.

For the compound `O=c1[nH]c(=O)n([C@H]2C[C@H](O)[C@@H](CO)O2)cc1F`, the Potency result was “inactive”.

In the case of `CC(=O)Nc1ncc([N+](=O)[O-])s1`, the Potency result was “inactive”.

For the compound `Cc1cccc(C)c1NC(=O)CN1CCCCCC1`, the Potency entry is “inactive”.

Regarding `CC[C@H](c1ccc(O)cc1)[C@@H](CC)c1ccc(O)cc1`, the Potency entry was “inactive”.

For the compound `Cc1c(-c2ccccc2)oc2c(C(=O)OCCN3CCCCC3)cccc2c1=O`, the Potency entry is “inactive”.

As to `CCCCCCCCCCCCCCCCO`, the Potency result was “inactive”.

On to `Oc1ccccc1C=NCc1ccccc1`, for which the Potency result is “inactive”.

`CCN(CC)CCNC(=O)COc1ccc(OC)cc1`: the Potency entry is “inactive”.

Regarding `COc1cc(N)c(Cl)cc1C(=O)NC1CCN(Cc2ccccc2)CC1`, the Potency entry was “inactive”.

Regarding `Cc1cc(NS(=O)(=O)c2ccc(N)cc2)nc(C)n1`, the Potency result is “inactive”.

Take `CC(=O)OC[C@H]1O[C@@H](n2ncc(=O)[nH]c2=O)[C@H](OC(C)=O)[C@@H]1OC(C)=O`: the Potency entry was “inactive”.

In the case of `CCOc1ccccc1OCCN[C@H](C)Cc1ccc(OC)c(S(N)(=O)=O)c1`, the Potency result is “inactive”.

For `O=C(NCCc1c[nH]c2ccccc12)c1cccnc1`, the Potency result is “inactive”.

Turning to `Cc1ccccc1OCC(O)CO` (stereo not given), the Potency result is “inactive”.

On to `Cc1cc(C)cc(OCC2CNC(=O)O2)c1` (stereo not given), for which the Potency entry is “inactive”.

As for `CCOc1cc(OCC)c(C(=O)CCC(=O)O)cc1OCC`, the Potency entry is “inactive”.

`N#CCC(=O)NN`: the Potency result is “inactive”.

Consider `O=C(O)C(Cc1cc(I)c(O)c(I)c1)c1ccccc1` (stereo not given), for which the Potency result was “inactive”.

In the case of `CCCCCCCC/C=C\CCCCCCCCN`, the Potency entry was “inactive”.

`CC1=C(C(=O)O)N2C(=O)[C@@H](NC(=O)[C@H](N)c3ccccc3)[C@H]2SC1`: the Potency entry was “inactive”.

`CCN(CC)CCNc1ccc(CO)c2sc3ccccc3c(=O)c12`: the Potency is 1.51 µM (active).

As for `Cl/C(=C\n1cncn1)c1ccc(Cl)cc1Cl`, the Potency entry is “inactive”.

On to `CCCCCCCCCCCCCCCC(=O)O`, for which the Potency entry was “inactive”.

For `CC(C)CCCC(C)N` (stereo not given), the Potency result is “inactive”.

With `CCOC(=O)c1ccc(N)cc1`, the Potency result was “inactive”.

As to `Cc1c[nH]c2ccccc12`, the Potency result is “inactive”.
